Test results published in PubChem BioAssay AID1159580 (chemical genetic matrix, 2015).
In all, about 5,500 compounds went through this assay and about 2,000 (36%) were called active. Inconclusive results (about 18%) are left out. Cut-off read from the data, not from the text of the source: active = normalized growth mostly below about 0.91 (no sharp cut-off); inconclusive = no clear call, values can overlap the other calls; inactive = mostly above about 0.92. The list shows a part of the results.

Experiment: chemical genetic growth profiling, strain panel (AID 1159580);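 note: tested at 20 µM; growth read once vehicle control cultures reached saturation at 30 °C; 1 = growth at the plate median or of vehicle wells; lower values mean less growth of the strain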
Conditions: growth OD
[1] = S. cerevisiae deletion strains, locus YCL061C, strain MRC1, stronger effect = lower value
[2] = S. cerevisiae deletion strains, locus YJL187C, strain SWE1, stronger effect = lower value

Measured: normalized growth

Cc1ccc(-c2nc3ccc(C)cn3c2CC(=O)N(C)C)cc1
inactive: S. cerevisiae deletion strains, locus YAL021C, strain ccr4, stronger effect = lower value 1.06 | S. cerevisiae deletion strains, locus YAL026C, strain drs2, stronger effect = lower value 1.01 | S. cerevisiae deletion strains, locus YAL030W, strain snc1, stronger effect = lower value 1.02 | S. cerevisiae deletion strains, locus YBL061C, strain skt5, stronger effect = lower value 0.998 | S. cerevisiae deletion strains, locus YBR009C, strain hhf1, stronger effect = lower value 1.02 | S. cerevisiae deletion strains, locus YBR023C, strain chs3, stronger effect = lower value 0.989 | S. cerevisiae deletion strains, locus YBR171W, strain sec66, stronger effect = lower value 1.04 | S. cerevisiae deletion strains, locus YBR231C, strain swc5, stronger effect = lower value 0.966 | S. cerevisiae deletion strains, locus YBR279W, strain paf1, stronger effect = lower value 0.993 | S. cerevisiae deletion strains, locus YCL011C, strain gbp2, stronger effect = lower value 1.01 | S. cerevisiae deletion strains, locus YCL016C, strain dcc1, stronger effect = lower value 0.987 | [1] 1.02 | S. cerevisiae deletion strains, locus YCL069W, strain vba3, stronger effect = lower value 1.02 | S. cerevisiae deletion strains, locus YCR088W, strain abp1, stronger effect = lower value 1.03 | S. cerevisiae deletion strains, locus YDL005C, strain med2, stronger effect = lower value 1.01 | S. cerevisiae deletion strains, locus YDL040C, strain nat1, stronger effect = lower value 1 | S. cerevisiae deletion strains, locus YDR001C, strain nth1, stronger effect = lower value 1.02 | S. cerevisiae deletion strains, locus YDR069C, strain doa4, stronger effect = lower value 1.01 | S. cerevisiae deletion strains, locus YDR137W, strain rgp1, stronger effect = lower value 1.05 | S. cerevisiae deletion strains, locus YDR159W, strain sac3, stronger effect = lower value 0.96 | S. cerevisiae deletion strains, locus YDR195W, strain ref2 1 | S. cerevisiae deletion strains, locus YDR297W, strain sur2, stronger effect = lower value 1 | S. cerevisiae deletion strains, locus YDR334W, strain swr1, stronger effect = lower value 1.02 | S. cerevisiae deletion strains, locus YDR335W, strain msn5, stronger effect = lower value 0.991 | S. cerevisiae deletion strains, locus YDR392W, strain spt3, stronger effect = lower value 0.939 | S. cerevisiae deletion strains, locus YEL003W, strain gim4, stronger effect = lower value 1.01 | S. cerevisiae deletion strains, locus YEL037C, strain rad23, stronger effect = lower value 1.01 | S. cerevisiae deletion strains, locus YEL061C, strain CIN8 (second series), stronger effect = lower value 1.01 | S. cerevisiae deletion strains, locus YER015W, strain faa2, stronger effect = lower value 1.02 | S. cerevisiae deletion strains, locus YER016W, strain bim1, stronger effect = lower value 1.01 | S. cerevisiae deletion strains, locus YER111C, strain swi4, stronger effect = lower value 1.03 | S. cerevisiae deletion strains, locus YER155C, strain BEM2 (second series), stronger effect = lower value 0.998 | S. cerevisiae deletion strains, locus YFR010W, strain ubp6, stronger effect = lower value 1.02 | S. cerevisiae deletion strains, locus YGL167C, strain pmr1, stronger effect = lower value 0.996 | S. cerevisiae deletion strains, locus YGL173C, strain kem1, stronger effect = lower value 1.01 | S. cerevisiae deletion strains, locus YGL227W, strain vid30, stronger effect = lower value 1.01 | S. cerevisiae deletion strains, locus YGL240W, strain doc1, stronger effect = lower value 1.09 | S. cerevisiae deletion strains, locus YGL253W, strain hxk2, stronger effect = lower value 0.999 | S. cerevisiae deletion strains, locus YHR013C, strain ard1, stronger effect = lower value 1.06 | S. cerevisiae deletion strains, locus YHR027C, strain rpn1, stronger effect = lower value 0.981 | S. cerevisiae deletion strains, locus YHR142W, strain chs7, stronger effect = lower value 1.03 | S. cerevisiae deletion strains, locus YJL092W, strain hpr5, stronger effect = lower value 1.02 | S. cerevisiae deletion strains, locus YJL095W, strain BCK1 (second series), stronger effect = lower value 1.01 | S. cerevisiae deletion strains, locus YJL115W, strain asf1, stronger effect = lower value 1.02 | S. cerevisiae deletion strains, locus YJL129C, strain trk1, stronger effect = lower value 1 | S. cerevisiae deletion strains, locus YJL154C, strain vps35, stronger effect = lower value 1.02 | S. cerevisiae deletion strains, locus YJL164C, strain tpk1, stronger effect = lower value 1.01 | S. cerevisiae deletion strains, locus YJL166W, strain qcr8, stronger effect = lower value 1.03 | [2] 1.01 | S. cerevisiae deletion strains, locus YKL160W, strain elf1, stronger effect = lower value 0.997 | S. cerevisiae deletion strains, locus YKR026C, strain gcn3, stronger effect = lower value 1.02 | S. cerevisiae deletion strains, locus YKR091W, strain srl3, stronger effect = lower value 1.03 | S. cerevisiae deletion strains, locus YLL001W, strain dnm1, stronger effect = lower value 0.988 | S. cerevisiae deletion strains, locus YLL026W, stronger effect = lower value 0.999 | S. cerevisiae deletion strains, locus YLL041C, strain sdh2, stronger effect = lower value 1.01 | S. cerevisiae deletion strains, locus YLR027C, strain aat2, stronger effect = lower value 1.02 | S. cerevisiae deletion strains, locus YLR221C, strain rsa3, stronger effect = lower value 0.974 | S. cerevisiae deletion strains, locus YLR258W, strain gsy2, stronger effect = lower value 1.03 | S. cerevisiae deletion strains, locus YLR262C, strain YPT6 (second series), stronger effect = lower value 1.01 | S. cerevisiae deletion strains, locus YLR320W, strain mms22, stronger effect = lower value 0.991 | S. cerevisiae deletion strains, locus YLR342W, strain FKS1, stronger effect = lower value 0.987 | S. cerevisiae deletion strains, locus YLR357W, strain rsc2, stronger effect = lower value 1.01 | S. cerevisiae deletion strains, locus YLR370C, strain arc18, stronger effect = lower value 0.978 | S. cerevisiae deletion strains, locus YLR384C, strain iki3, stronger effect = lower value 0.975 | S. cerevisiae deletion strains, locus YML120C, strain ndi1, stronger effect = lower value 0.984 | S. cerevisiae deletion strains, locus YMR058W, strain fet3, stronger effect = lower value 1.02 | S. cerevisiae deletion strains, locus YMR125W, strain sto1, stronger effect = lower value 1.03 | S. cerevisiae deletion strains, locus YMR129W, stronger effect = lower value 0.978 | S. cerevisiae deletion strains, locus YMR205C, strain PFK2, stronger effect = lower value 1 | S. cerevisiae deletion strains, locus YMR231W, strain pep5, stronger effect = lower value 1.02 | S. cerevisiae deletion strains, locus YNL071W, strain lat1, stronger effect = lower value 1.03 | S. cerevisiae deletion strains, locus YNL209W, strain ssb2, stronger effect = lower value 0.995 | S. cerevisiae deletion strains, locus YNL248C, strain rpa49, stronger effect = lower value 1.02 | S. cerevisiae deletion strains, locus YNL322C, strain KRE1 (second series), stronger effect = lower value 1.03 | S. cerevisiae deletion strains, locus YNR049C, strain mso1, stronger effect = lower value 0.986 | S. cerevisiae deletion strains, locus YOR001W, strain rrp6, stronger effect = lower value 0.951 | S. cerevisiae deletion strains, locus YOR070C, strain gyp1, stronger effect = lower value 0.988 | S. cerevisiae deletion strains, locus YOR080W, strain dia2, stronger effect = lower value 0.998 | S. cerevisiae deletion strains, locus YOR083W, strain WHI5, stronger effect = lower value 0.969 | S. cerevisiae deletion strains, locus YOR106W, strain vam3, stronger effect = lower value 1.08 | S. cerevisiae deletion strains, locus YOR265W, strain rbl2, stronger effect = lower value 0.969 | S. cerevisiae deletion strains, locus YOR270C, strain vph1, stronger effect = lower value 1.07 | S. cerevisiae deletion strains, locus YOR290C, strain snf2, stronger effect = lower value 1.03 | S. cerevisiae deletion strains, locus YPL051W, strain arl3, stronger effect = lower value 1.02 | S. cerevisiae deletion strains, locus YPL078C, strain atp4, stronger effect = lower value 1.03 | S. cerevisiae deletion strains, locus YPL106C, strain sse1, stronger effect = lower value 1.12 | S. cerevisiae deletion strains, locus YPL240C, strain hsp82, stronger effect = lower value 0.982

COc1cc([N+](=O)[O-])c(OC)cc1SCC(=O)NNC(=O)c1cc(OC)c(OC)c(OC)c1
inactive: S. cerevisiae deletion strains, locus YAL013W, strain DEP1, stronger effect = lower value 0.982 | S. cerevisiae deletion strains, locus YBR229C, strain ROT2, stronger effect = lower value 1.01 | [1] 0.981 | S. cerevisiae deletion strains, locus YDL101C, strain DUN1, stronger effect = lower value 0.968 | S. cerevisiae deletion strains, locus YDL134C, strain PPH21, stronger effect = lower value 0.991 | S. cerevisiae deletion strains, locus YDR150W, strain NUM1, stronger effect = lower value 0.942 | S. cerevisiae deletion strains, locus YEL061C, strain CIN8, stronger effect = lower value 0.941 | S. cerevisiae deletion strains, locus YGR078C, strain PAC10, stronger effect = lower value 0.978 | S. cerevisiae deletion strains, locus YGR229C, strain SMI1, stronger effect = lower value 1.01 | S. cerevisiae deletion strains, locus YHR030C, strain SLT2, stronger effect = lower value 0.963 | S. cerevisiae deletion strains, locus YHR087W, strain rtc3, stronger effect = lower value 1.03 | [2] 1.01 | S. cerevisiae deletion strains, locus YJR043C, strain POL32, stronger effect = lower value 0.983 | S. cerevisiae deletion strains, locus YJR075W, strain HOC1, stronger effect = lower value 1.01 | S. cerevisiae deletion strains, locus YKL190W, strain CNB1, stronger effect = lower value 0.999 | S. cerevisiae deletion strains, locus YLR039C, strain RIC1, stronger effect = lower value 0.974 | S. cerevisiae deletion strains, locus YLR058C, strain SHM2 (second series), stronger effect = lower value 0.999 | S. cerevisiae deletion strains, locus YLR085C, strain ARP6, stronger effect = lower value 0.946 | S. cerevisiae deletion strains, locus YLR262C, strain YPT6, stronger effect = lower value 1.04 | S. cerevisiae deletion strains, locus YML094W, strain GIM5, stronger effect = lower value 1.01 | S. cerevisiae deletion strains, locus YMR219W, strain ESC1, stronger effect = lower value 1.01 | S. cerevisiae deletion strains, locus YMR263W, strain SAP30, stronger effect = lower value 0.987 | S. cerevisiae deletion strains, locus YNL153C, strain GIM3, stronger effect = lower value 0.988 | S. cerevisiae deletion strains, locus YNL298W, strain CLA4 (second series), stronger effect = lower value 0.937 | S. cerevisiae deletion strains, locus YNL322C, strain KRE1, stronger effect = lower value 0.98 | S. cerevisiae deletion strains, locus YNR030W, strain Alg12, stronger effect = lower value 0.999 | S. cerevisiae deletion strains, locus YOL006C, strain TOP1, stronger effect = lower value 0.931 | S. cerevisiae deletion strains, locus YPL055C, strain LGE1, stronger effect = lower value 1.01 | S. cerevisiae deletion strains, locus YPL241C, strain CIN2, stronger effect = lower value 0.939 | S. cerevisiae deletion strains, locus YPR135W, strain CTF4, stronger effect = lower value 0.904 | S. cerevisiae strains, strain wild type, stronger effect = lower value 1.02
